Measurements as given in PubChem BioAssay (NCATS).
Results filed as inconclusive are left out. A number with no mark means an inactive call. The source made the active and inactive calls. The call rests on the fitted dose curve; in most records, active means well fitted inhibition curve with a large enough effect; inconclusive means small, poorly fitted or top-dose-only effect; inactive means flat fitted curve, though single readings scatter.

Each compound was assayed on HEK293 (assay: Cytotoxic Profiling of Annotated Libraries Using Quantitative High-Throughput Screening (AID 1296008; further: nearly all actives have a fitted effect of over 60% in size)). Conditions: Five cell lines viability, CellTiter-Glo ATP luminescence, 48-72 h; max response: hits give low values.
Summary of the method: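 Cytotoxicity was measured as CellTiter-Glo ATP luminescence, read after 10 min at room temperature. Compound treatment of the cells lasted 48 or 72 hr at 37 degrees Celsius in a qHTS format.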
On the % scale 0 is the no-effect control and ±100 the full control effect; potency means the concentration at half of the fitted maximal effect.

Row | Compound | Potency | max response
1 | Cc1ccc(S(=O)(=O)c2ccc([N+](=O)[O-])o2)cc1 | 1.03 µM (active) | 
2 | CCOCc1nc2c(N)nc3ccccc3c2n1CC(C)(C)O |  | -5.94%
3 | C[C@@H]1O[C@@H](O[C@H]2[C@@H]3C=CO[C@@H](O[C@@H]4O[C@H](CO)[C@@H](O)[C@H](O)[C@H]4O)[C@@H]3[C@@]3(CO)O[C@@H]23)[C@H](OC(=O)/C=C/c2ccc(O)c(O)c2)[C@H](O)[C@H]1O |  | -5.61%
4 | C=C1CCCC2(C)CC3(OC)OC(=O)C(C)=C3CC12 (stereo not drawn) |  | 3.93%
5 | CC1CC[C@]2(C(=O)O)CC[C@]3(C(=O)O)C(=CCC4[C@@]5(C)CC[C@H](O[C@@H]6O[C@H](CO)[C@@H](O)[C@H](O)[C@H]6O)C(C)(C)C5CC[C@]43C)C2C1C (stereo partly drawn) |  | -4.94%
6 | CC(C)=CC/C=C(\C)[C@H]1CC[C@]2(C)[C@@H]1[C@H](O)C[C@@H]1[C@@]3(C)CC[C@H](O)C(C)(C)[C@@H]3[C@@H](O[C@@H]3O[C@H](CO)[C@@H](O)[C@H](O)[C@H]3O)C[C@]12C |  | -11.4%
7 | CC(C)CCC1(O)C(=O)C(C)(C)C(O[C@@H]2O[C@H](CO)[C@@H](O)[C@H](O)[C@H]2O)C(C)(C)C1O (stereo partly drawn) |  | -13.9%
8 | OC[C@@]1(O)CO[C@@H](OC[C@H]2O[C@@H](Oc3c[nH]c4ccccc34)[C@H](O)[C@@H](O)[C@@H]2O)[C@@H]1O |  | -21.5%
9 | c1ccc(N2CCN(CCc3nn[nH]n3)CC2)cc1 |  | -5.85%
10 | NC(=O)c1csc(C2OC(CO)C(O)C2O)n1 (stereo not drawn) |  | -9.16%
11 | O=C(Nc1ccc(S(=O)(=O)Nc2ccccc2Cl)c(Cl)c1)c1ccccn1 |  | -10.8%
12 | CC(=O)OCC1(O)CCC2C(COC3OC(CO)C(O)C(O)C3OC(=O)/C=C/c3ccc(O)cc3)=COC(OC(=O)CC(C)C)C21 (stereo not drawn) |  | -11%
13 | CCOC(=O)C(CCc1ccccc1)NC(C)C(=O)N1C(=O)N(C)CC1C(=O)O (stereo not drawn) |  | -4.81%
14 | O=C(O)/C=C/c1cc2c(cc1O[C@@H]1O[C@H](CO)[C@@H](O)[C@H](O)[C@H]1O)OCO2 |  | 2.33%
15 | Cc1ccc(-c2ccc3ncc4c(c3n2)n(C2CCN(C(=O)[C@H](C)O)CC2)c(=O)n4C)cn1 | 0.082 µM (active) | 
16 | C/C1=C\CCC2=C[C@@H](OC2=O)c2c(C)coc2C1 |  | -3.99%
17 | COC1CC(O[C@H]2CC[C@@]3(C)C(CCC4C3[C@H](OC(C)=O)[C@@H](OC(=O)/C=C/c3ccccc3)[C@]3(C)C(C(C)=O)CC[C@]43O)C2)OC(C)C1OC1CC(OC)C(OC2CC(OC)C(OC3OC(C)C(OC4OC(CO)C(O)C(O)C4O)C(OC)C3O)C(C)O2)C(C)O1 (stereo partly drawn) |  | -13.6%
18 | COc1ccc(CCO[C@@H]2O[C@H](CO[C@@H]3OC[C@H](O)[C@H](O)[C@H]3O)[C@@H](O)[C@H](O)[C@H]2O)cc1 |  | -0.354%
19 | COc1c(C)c(OCC(O)C(C)(C)O)cc2c1COC2=O (stereo not drawn) |  | -24.2%
20 | Cn1c2ccc(F)cc2c2c(C(=O)N3CCCC3)cn(-c3ccccc3)c(=O)c21 |  | -22.1%
21 | CC(C)=CCC/C(C)=C/Cc1ccc(O)c(C2OC(=O)c3cc(C(=O)O)cc(O)c32)c1O (stereo not drawn) |  | 0.876%
22 | CC[C@H]1OC(=O)[C@](C)(F)C(=O)[C@H](C)[C@@H](O[C@@H]2O[C@H](C)C[C@H](N(C)C)[C@H]2O)[C@](C)(OC)C[C@@H](C)C(=O)[C@@H](C)[C@H]2N(CCCCn3cc(-c4cccc(N)c4)nn3)C(=O)O[C@]12C | 1.46 µM (active) | 
23 | C=C[C@@]12COC(=O)C(=C)C1[C@@H](O)[C@H](C(=C)C(=O)OC)[C@@H](OC(=O)C(=C)CO)C2 (stereo partly drawn) | 10 µM (active) | 
24 | CCOC(=O)c1cc(C#N)c(N2CCC(C(=O)NS(=O)(=O)Cc3ccccc3)CC2)nc1C |  | -0.212%
25 | CC(C)c1cc2c(c(O)c1O)[C@@]13CCCC(C)(C)[C@@H]1[C@H](OC3=O)C2=O |  | -6.57%
26 | CCC(C)C(=O)OC1CC(C)C=C2C=CC(C)C(CCC(O)CC(O)CC(=O)O)C21 (stereo not drawn) |  | -0.653%
27 | CC(C(O)/C=C/C(C)(C)O)C1CCC2(C)C3C(=O)C=C4C(CCC(O)C4(C)C)C3(C)CCC12C (stereo not drawn) |  | -3.03%
28 | O=C(NCc1ccccn1)Nc1nnc(-c2ccco2)o1 |  | -0.62%
